# Assay outcomes: PubChem, National Center for Advancing Translational Sciences (NCATS)
# In the library only some 10% were active in any assay of this set; here they are far more common.
# G9a block – blocks human histone lysine methyltransferase G9a. Q96KQ7. G9a H3K9 monomethylation, AlphaScreen, 2 h. Potency, µM (highest dose often 102 µM), for the others: at the highest dose activity, negative = inhibition, actives largely listed as inhibitors. 350,000 tested, 8.8% active; also: potency is read from the fitted curve at half-maximal effect; % is scaled to controls: 0 for no effect and ±100 for the full control effect; nearly all actives have a fitted effect of over 75% in size
#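 G9a (20 nM) preincubated 15 min RT with compounds, then 500 nM biotinylated H3K9 peptide and 20 uM SAM added; 2 h RT reaction. Monomethyl-H3K9 product detected by AlphaScreen with anti-H3K9me1 antibody, streptavidin donor and anti-rabbit IgG acceptor beads.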
# HP1b binding inh – inhibitors of HP1-beta chromodomain binding to methylated histone tails; Potency, µM (highest dose often 114 µM), without a hit: top-dose activity change, negative = inhibition, usual class: inhibitors; AID 540317; AlphaScreen HP1-beta / biotin-H3K9me3 peptide binding; 390,000 tested, 0.56% active; also: potency is read from the fitted curve at half-maximal effect; nearly all actives have a fitted effect of over 70% in size
#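 HP1-beta protein (50 nM final) preincubated 30 min at room temperature with biotinylated H3(1-18)K9me3 peptide (50 nM) in PBS pH 7.4, 0.01% Tween-20, then compound added for 30 min. AlphaScreen streptavidin donor/nickel chelate acceptor beads (10 ug/mL final), 30 min dark, luminescence read.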
# JMJD2A Tudor inh – blocks the human JMJD2A Tudor domain; AlphaScreen JMJD2A-Tudor / H3K4me3 peptide binding; AID 504339; Potency, µM (series often up to 114 µM), inactives show top-dose activity change, negative = inhibition, usual class: inhibitors; 390,000 tested, 4.4% active; also: potency is read from the fitted curve at half-maximal effect; % is scaled to controls: 0 for no effect and ±100 for the full control effect; nearly all actives have a fitted effect of over 50% in size
# BAZ2B inh – BAZ2B (human) inhibition; Q9UIF8; AlphaScreen BAZ2B-H3K14Ac peptide displacement; Potency, µM (top dose mostly 114 µM), inactives show top-dose activity change, negative = inhibition, most hits filed as inhibitors; 360,000 tested, 4.4% active; also: potency is read from the fitted curve at half-maximal effect; % is scaled to controls: 0 for no effect and ±100 for the full control effect; nearly all actives have a fitted effect of over 60% in size
#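 BAZ2B (50 nM) with biotin-H3(5-23)K14Ac peptide (50 nM) in PBS pH 7.4, 0.01% Tween-20, preformed 30 min, then compound 30 min at room temperature; top concentration 110uM. AlphaScreen streptavidin donor/nickel chelate acceptor beads (10 ug/mL final), 20 min dark, signal read.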
# CtBP-E1A inh – CtBP/E1A binding inhibition. activity change, % (test concentration not listed). 340,000 tested, 0.49% active. AlphaScreen GST-E1A/His-CtBP binding, 1536-well; stronger effect = lower value; in the data active = activity change below about -65%; inconclusive = mostly about -30% to -63%; also: % is scaled to controls: 0 for no effect and ±100 for the full control effect
#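 In 5 uL wells, 23 nL compound meets equimolar GST-E1A and His-CtBP (5X stock 125 nM each) for 2 h, 37 °C. Beads (5X, 50 ug/mL) then 1 h, 37 °C, dark.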
# Six1-Eya2 inh – Six1/Eya2 interaction inhibition; Q15475+O00167; AlphaScreen GST-Six1/His-Eya2 binding, biochemical; stronger effect = lower value; activity change, % (no concentration beside the values); 360,000 tested, 0.56% active; in the data active = activity change below about -65%; inconclusive = mostly about -30% to -63%; also: % is scaled to controls: 0 for no effect and ±100 for the full control effect
#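 AlphaScreen luminescence read after one hour at 37 °C in darkness. Pin-transferred compounds met GST-Six1 and His-Eya2 protein (5X stock 250 nM/500 nM) plus glutathione donor and Ni-chelate acceptor beads (5X, 50 ug/mL).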
# Numbers without * were called inactive; ? = inconclusive; / = not tested or not shown; [ ] = remark or other dose. Unless noted, calls follow the shape of the dose curve; as a rule, active = well fitted inhibition curve with a large enough effect; inconclusive = small, poorly fitted or top-dose-only effect; inactive = no such curve, though single readings can be large or run the other way.
SMILES,G9a block,HP1b binding inh,JMJD2A Tudor inh,BAZ2B inh,CtBP-E1A inh,Six1-Eya2 inh
COc1cccc(Nc2ccccc2C(=O)O)c1,40µM*,13%,-17%,?,-2,1
OC(COCc1ccco1)CN1CCN(C(c2ccccc2)c2ccccc2)CC1 (stereo not drawn),-159%,28µM*,1.3µM*,35µM*,-16,0
COCCn1c(C)cc(/C=C2\NC(=S)N(C)C2=O)c1C,10µM*,?,-51%,50µM*,/,-14
Cc1nn(C(=O)c2cccc(Cl)c2)c(C)c1S(=O)(=O)N1CCOCC1,-17%[59 µM],45%[57 µM],-2%,7%,/,/
COC(=O)c1ccc(NC(=O)CSc2nnc(C)n2-c2ccccc2)cc1,-48%[59 µM],16%,-15%,-6%,-5,1
CN(C)CCCN(C(=O)c1ccc(S(=O)(=O)N2CCc3ccccc3C2)cc1)c1nc2c(F)cc(F)cc2s1,35µM*,-5%,?,?,-30,-16
CC(=O)NC(=S)Nc1ccc(NC(=S)NC(=O)/C=C/c2ccco2)cc1,40µM*,11%,?,?,8,-21
COCCNc1nnc(SCC(=O)c2cc(C)n(C3CC3)c2C)s1,/,/,/,/,-1,-2
CC1(C)CC(=O)C(C=Nc2ccc(C(=O)c3ccccc3)cc2N=CC2=C(O)CC(C)(C)CC2=O)=C(O)C1,40µM*,32%,-34%,?,-7,10
O=C(CSc1nnc(-c2ccccc2)c(-c2ccccc2)n1)NCc1ccco1,20%[59 µM],?,-37%[57.1 µM],?,-17,-20
Cc1cc2ccccn2c1C(=S)NC(=O)c1ccccc1,?,?,50µM*,14µM*,?,?
CCc1noc(C)c1C(=O)Nc1nc2ccc(F)cc2s1,16µM*,23%,-21%,5%,-1,7
COc1ccc(OC)c(NC(=O)CN2C(=O)NC3(CCCc4ccccc43)C2=O)c1 (stereo not drawn),?,22%,-27%,-28%,-6,-1
Nc1c(S(=O)(=O)c2ccccc2)c2nc3ccccc3nc2n1/N=C/c1cccc(O)c1,17%,25%,-10%,2%,-84*,-75*
Cc1cccc(N2CCn3c2nc2c3c(=O)n(C/C=C/c3ccccc3)c(=O)n2C)c1,?,13%,-28%,?,/,/
CS(=O)(=O)Nc1cccc(NC(=O)c2cccc3c(-c4cccc(C(N)=O)c4)coc23)c1,/,/,/,/,-72*,?
COc1cc2nc(N3CCNCC3)nc(N)c2cc1OC,?,?,?,-1%,-12,-2
O=C(COc1ccccc1)NCc1ccccc1,34%,21%,1%,8%,36,5
O=C/C(=C\Nc1ccc(Cl)cn1)c1nc2cc(Cl)ccc2o1,-10%[59 µM],36%,-3%,-2%,1,-2
O=C(C1CC(=O)N(c2ccccc2)C1)N1CCC(c2nc3ccccc3[nH]2)CC1 (stereo not drawn),45µM*,28%,-14%,-2%,-2,5
COC(=O)c1ccccc1N=C(SC)N(C)C,16µM*,3%,-19%,-2%,6,5
Cc1ccc(-c2nc(-c3cc4cc(Cl)ccc4oc3=O)sc2C)cc1,/,43%[57 µM],15%[57.1 µM],/,/,/
Cc1ccc(CNC(=O)C(=O)NCC(c2ccc3c(c2)OCO3)N2CCOCC2)cc1 (stereo not drawn),2%[59 µM],13%[57 µM],-8%,1%,/,/
COC(=O)C1=C(C)NC(C)=C(C(=O)OC)C1c1ccc(-c2cccc(Cl)c2Cl)o1,-18%[59 µM],34%,-11%,-2%,20,12
CNC(=O)c1ccc(NC(=O)COc2ccc(-c3nn(C)c(=O)c4ccccc34)cc2)cc1,-5%[59 µM],26%,-4%,1%,/,/
SMILES,G9a block,HP1b binding inh,JMJD2A Tudor inh,BAZ2B inh,CtBP-E1A inh,Six1-Eya2 inh
Cc1cc(NC(=O)CN2C(=O)NC3(CCCCC3)C2=O)ccc1N1CCCC1,8.9µM*,2%,-20%,-31%,-1,-2
CC1CCCCC1NCC#CCOc1ccc(Cl)cc1 (stereo not drawn),14µM*,?,20µM*,50µM*,/,25
CC(C)OC(=O)c1c(NC(=O)CCC(=O)O)sc2c1CCCCC2,-10%,28%,-15%,-27%,4,1
CC1CCCN(C(=O)COC(=O)CNS(=O)(=O)c2ccc3ccccc3c2)C1 (stereo not drawn),7.1µM*,6%,-13%,-13%,-1,4
Clc1cccc(-c2ccc(CNCc3ccccn3)o2)c1,20µM*,-16%,56µM*,22µM*,/,-16
CCOC(=O)c1cnc2c(ccc3ccccc32)c1Nc1ccccc1O,-13%[59 µM],31%,-8%,-12%,/,/
CCn1ccc2cc(S(=O)(=O)N3CCC(C(=O)NCc4cccc(Cl)c4)CC3)ccc21,-1%[59 µM],22%[57 µM],-4%,-2%,/,/
COC(=O)c1cc(=O)n(CCc2ccccc2F)c(=Nc2ccc(F)c(Cl)c2)s1,40µM*,3%,?,?,-11,-1
CC1(C)O[C@@H]2[C@H](O1)[C@@H](COS(=O)(=O)O)O[C@H]2n1cnc2c(N)ncnc21,-11%[2.33 µM],/,/,-10%,/,/
N#C/C(=C\c1ccc(-c2ccc(C(=O)O)cc2)o1)C(=O)Nc1ccccc1C(=O)O,?,-5%,79µM*,?,/,/
COc1ccc(Nc2nc(NCC3CCCO3)c3ccccc3n2)c(OC)c1 (stereo not drawn),45µM*,-5%,?,?,-14,-12
CC(=O)C1=C(C)NC(SCc2cccc([N+](=O)[O-])c2)=C(C#N)C1c1ccco1 (stereo not drawn),/,-13%,?,40µM*,-26,-15
COc1ccc(/C=N/N2CCN(C)CC2)c(OC)c1OC,-37%,26%,-1%,-2%,-23,0
C[C@@H](CO)[C@H](/C=C/c1ccccc1)CCO[Si](c1ccccc1)(c1ccccc1)C(C)(C)C,/,51%,-8%,/,/,/
COc1ccc(CNc2ncnc3ccc(-c4cccc(NS(C)(=O)=O)c4)cc23)c(OC)c1,-37%[0.501 µM],/,/,/,/,/
